# The campaign covered roughly 13,000 compounds. About 3,200 (25%) showed an effect of 50% or more. The list shows a part of the results.
# System: P. falciparum stage V gametocytes
# Parameters: BacTiter-Glo ATP luminescence viability of purified stage V gametocytes in 384-well plates, per cent inhibition versus DMSO
# Conditions: 48 h, 5 µM; inhibitor
row,Compound,% Inhibition [%]
1,O=C(Nc1ccc(Cl)cc1)Nc1cccc(-c2cc(CNCCc3ccccc3)oc2-c2ccncc2)c1 [TCMDC-135557],-5.534
2,CN1CCC(N2CCN(Cc3cccc(-c4ccc(-c5nc6ccccc6[nH]5)cc4)c3)CC2)CC1 [TCMDC-133850],29.34
3,CC(C)CNC(=O)CN1C(=O)C(c2ccccc2)(c2ccccc2)N=C1N [TCMDC-137006],-9.905
4,CCC1CCc2cc(N)cc(-c3nc4c(c(C)nn4CC)c(=O)[nH]3)c2O1 (centres unmarked) [TCMDC-131857],1.879
5,COc1ccc(-c2cc(-c3nc4ccc(CN)cc4[nH]3)c(=O)n(C)c2)cc1OC [TCMDC-135048],18.44
6,O=C1C(c2ccccc2)=C(Nc2cccc([N+](=O)[O-])c2)c2ccccc21 [TCMDC-125484],25.85
7,N#Cc1ccc(-c2ccc(C(=O)NCCCCN3CCC(c4ccc5c(c4OCc4ccncc4)CCCC5)CC3)cc2)cc1 [TCMDC-138732],54.86
8,N#Cc1cc(C(=O)c2cc(Br)ccc2O)cn(-c2cc(Cl)cc(Cl)c2)c1=O [TCMDC-125187],-21.05
9,Cc1cccc2nc(-c3ccc(-c4cccc(CNCc5cccc(N)c5)c4)s3)[nH]c12.O=C(O)C(F)(F)F [TCMDC-132936],-17.71
10,OCC1CCCCN1Cc1cccc(-c2cccc(-c3nc4ccccc4[nH]3)c2)c1 (stereo not drawn) [TCMDC-133835],-3.731
11,CCN(CC)CCN(Cc1ccc(-c2ccc(C(F)(F)F)cc2)cc1)C(=O)CN1C(CCc2cccc(F)c2F)=NS(=O)(=O)c2ccccc21 [TCMDC-141806],67.96
12,CN1CCN(c2ccc(Nc3ncc(C#N)c(Nc4ccccc4C(N)=O)n3)cc2)CC1 [TCMDC-134116],-62.53
13,c1ccc2[nH]c(-c3ccc(-c4ccc(CNCCc5ccncc5)cc4)s3)nc2c1 [TCMDC-132843],-16.65
14,FC(F)(F)c1ccc2c(NCCNc3ccnc4cc(C(F)(F)F)ccc34)ccnc2c1 [TCMDC-137881],-4.365
15,Cc1cccc2[nH]c(-c3ccc(-c4cccc(CNCCc5ccncc5)c4)cc3)nc12 [TCMDC-132850],-15.09
16,Fc1cccc2sc(Nc3nc(-c4ccccn4)cs3)nc12 [TCMDC-125542],81.67
17,Cc1cccc2[nH]c(-c3cccc(-c4ccc(NC(=O)Cc5ccon5)cc4)c3)nc12 [TCMDC-136906],-38.48
18,CCc1cn(CC(=O)N(CCOc2ccc(-c3ccc(C(F)(F)F)cc3)cc2)CCN(CC)CC)c(SCc2ccc(F)cc2)nc1=O [TCMDC-140925],116.2
19,CNC(=O)C(C)N(c1ccc(Cl)cc1)c1nc(C(C)(C)C)cs1 (stereo not drawn) [TCMDC-125380],52.18
20,O=C(Nc1cccc(-c2ccc(CN3CCNCC3)cc2)c1)c1cccc(Cl)c1 [TCMDC-132640],-31.19
